HCV inhibitor: inhibitors of hepatitis C virus infection. 340,000 compounds, 3.4% hits. Huh7.5.1 HCVcc-Cre infection, luciferase reporter, 44 h. Potency, µM (titrated, usually from 41.8 µM), inactives show at the top dose activity change, negative = inhibition, hits mostly inhibitors; also: potency is read from the fitted curve at half-maximal effect; % is scaled to controls: 0 for no effect and ±100 for the full control effect
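Infectious HCVcc-Cre (~0.5 moi) was added to cells just after compound, with cells seeded 4 h earlier at 1,000 per well. Luciferase activity after 44 h culture reported infection; substrate was incubated 15 min at room temperature before reading.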
Shiga toxin inh: Shiga toxin inhibition | Vero cells, Shiga toxin protein synthesis inhibition reporter | inhibition, % at 38.7 µM | 290,000 compounds, 9.2% hits | AID 2315; in the data active = inhibition mostly above about 28%, no sharp cut-off; inactive = mostly below about 43%; also: 0% is about no effect
Pf growth 96h: inhibits malaria parasite growth, 96 h | 320,000 compounds, 6.9% hits | Potency, µM (series often up to 28.7 µM), for inactives: at the top dose activity change, negative = inhibition, actives largely listed as inhibitors | P. falciparum luciferase reporter growth, 96 h; also: potency is read from the fitted curve at half-maximal effect; % is scaled to controls: 0 for no effect and ±100 for the full control effect
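Erythrocytes infected with luciferase-expressing P. falciparum were dispensed at 2% hematocrit and 0.05% parasitemia (final), then incubated with compounds 96 hours at 37 C in 5% CO2. Luminescence after detection reagent addition reported growth.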
CHX counter: counter-screen for Shiga toxin inhibitors: cycloheximide protein synthesis inhibition. 300,000 compounds, 12% hits. cell reporter, cycloheximide protein synthesis inhibition counterscreen. max response, %; in the data active = max response mostly above about 13%, no sharp cut-off; inactive = mostly below about 14%; also: read at 38.3 µM for the half of the compounds with a filed dose; 0% is about no effect
HCMV antiviral: human cytomegalovirus inhibition; AID 1259415; 410,000 compounds, 4.5% hits; activity change, negative = inhibition, % at 57.5 µM; HFF cells, HCMV-luciferase reporter, 72 h; stronger effect = lower value; in the data active = activity change below about -60%; inconclusive = no clear call, values can overlap the other calls; inactive = above about -39%; also: % is scaled to controls: 0 for no effect and ±100 for the full control effect
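Compounds were evaluated in HFFs infected with an HCMV luciferase reporter virus (MOI 1 PFU/cell). Luciferase in lysates collected 72 h post infection served as the replication measure.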
Pf growth 48h: P. falciparum growth inhibition at 48 hours (one generation); P. falciparum luciferase growth in erythrocytes, 48 h; Potency, µM (series often up to 28.7 µM), for the others: at the top dose activity change, negative = inhibition, hits mostly inhibitors; 310,000 compounds, 5.9% hits; also: potency is read from the fitted curve at half-maximal effect; % is scaled to controls: 0 for no effect and ±100 for the full control effect
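Firefly luciferase activity from engineered P. falciparum reports growth; inhibitors lower the luminescent signal. Cultures contained 2% hematocrit erythrocytes at 0.1% final parasitemia.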
* marks the source's active call; other numbers are inactive results; ? = inconclusive; nt = not tested or not shown; ! = a repeat was not active; [ ] = dose if it differs, or a comment. In the library only some 21% were active in any assay of this set; here they are far more common. Unless noted, calls follow the shape of the dose curve; as a rule, active = well fitted inhibition curve with a large enough effect; inconclusive = small, poorly fitted or top-dose-only effect, or another doubt; inactive = no such curve, though single readings can be large or run the other way.

SMILES	HCV inhibitor	Shiga toxin inh	Pf growth 96h	CHX counter	HCMV antiviral	Pf growth 48h
Cc1cc(C)n(-c2nnc3c4ccccc4n(C)c3n2)n1	-20%	113*	47%	44*	109	88%
COc1ccc(C(=O)CN2CCN(S(=O)(=O)c3cccc([N+](=O)[O-])c3)CC2)cc1OC	4%	-10	?	3	27	-3%
CCOC(=O)[C@H]1[C@H]2COc3ccc(Br)cc3[C@@H]2N2C(=O)CN(Cc3ccc(OC)cc3)C(=O)[C@@]12C	?	nt	?	nt	-10	7.4µM*
O=C1CC(/C=C/c2cccnc2)=Nc2ccccc2N1	-6%	30	?	17*	-26	?
CCc1ccc(NC(=O)c2ccc(F)c(S(=O)(=O)N3CCC4(CC3)OCCO4)c2)cc1	nt	nt	nt	nt	-90*	nt
O=S(=O)(NCCCc1ccccc1)c1cccc2nsnc12	-3%	-13	-23%	-4	-18	-6%
COc1ccc(-c2csc(N3CCC(C(N)=O)(N4CCCCC4)CC3)n2)cc1	?	-5	-1%	-5	-81*	?
O=C1Nc2ccccc2N=C(c2ccccc2)c2ccccc21	12%	17	?	20*	11	?
Cc1ccccc1CN1Cc2cnnn2-c2ccccc2C1C#N (stereo not drawn)	?	nt	nt	nt	-99*	nt
Cc1cc(C)cc(NC(=O)C2CC3CCC2C3)c1 (stereo not drawn)	0%	-5	?	1	22	3%
COc1cc(-c2nc3ccccn3c2Nc2ccccc2C)ccc1O	nt	nt	nt	nt	-3	nt
CCN1CCN(c2ccc(S(=O)(=O)N3CCOCC3)cc2NC(=O)c2ccc(C)c(C)c2)CC1	16%	nt	?	nt	-13	?
CCn1c(C)c(C(=O)c2ccccc2)c(C#N)c1C(=O)O	?	25	18%	21*	12	21%
CC(C)CN1C(=O)c2ccc(NC(=O)c3ccccc3F)cc2C1=O	7%	21	nt	8	-8	?
CNC(=O)C(=O)Nc1nc(C23CC4CC(CC(C4)C2)C3)cs1	4%	8	?	16*	33	-14%
O=C(NCCCn1ccnc1)c1ccc(N2CCCCCC2)c([N+](=O)[O-])c1	-11%	-15	?	-2	-61*	?
CC(=O)Nc1ccc(S(=O)(=O)c2ccc(N)cc2)cc1	-10%	24*!	-3%	18*!	?	-3%
CN(C)CCCN1C(=O)C(=O)/C(=C(/O)c2ccccc2)C1c1ccccn1 (stereo not drawn)	nt	-9	-18%	-5	nt	2%
COCC(=O)N/N=C/c1ccc(Sc2nc3ccccc3s2)o1	-17%	11	?	2	-17	-5%
Cc1ccc(Cl)cc1N1CCN(C(=O)Cn2cnc3onc(-c4ccc(F)cc4)c3c2=O)CC1	nt	nt	nt	nt	7	nt
CC(Cc1ccccc1)[n+]1cc(/N=C(\[O-])Nc2ccccc2)on1 (stereo not drawn)	-3%	28	nt	17*	35	4%
O=C(N/N=C/c1c(O)ccc2ccccc12)c1ccc(Br)o1	3.5µM*	-2	3%	18*	-99*	?
Cc1ccc(-n2nnc(-c3nsc(NC(=O)c4ccc(C)c(C)c4)n3)c2C)cc1	nt	nt	nt	nt	0	nt
Cc1ccc(CN2CCC(Oc3cccc(C(=O)N(C)CCN(C)C)c3)CC2)cc1C	?	nt	7%	-2	9	9.3µM*
O=C1CC2(CCN(C(=O)c3c(F)cccc3F)CC2)Oc2ccccc21	7%	nt	9%	nt	-2	21%
SMILES	HCV inhibitor	Shiga toxin inh	Pf growth 96h	CHX counter	HCMV antiviral	Pf growth 48h
Cc1ccc(CNC(=O)C2CCN(C(=O)N3CC(C)Oc4ccc(Cl)cc43)CC2)cc1 (stereo not drawn)	nt	nt	nt	nt	1	nt
CCOc1ccc(CNC(=S)N/N=C/c2cccnc2)cc1	-1%	19	6%	2	-4	-7%
Cn1cc(S(=O)(=O)N2CCOCC2)cc1C(=O)Nc1ccc(Cl)cc1	-11%	39*	7.4µM*	8	4	30%
Cc1ccccc1C(=O)NC1CCCCCCC1	1%	39*	153%	34*	87	162%
CCCNC(=O)Nc1cc(C(=O)NCc2cccc(OCC)c2)ccc1N1CCCC1	nt	nt	nt	nt	3	nt
Cc1ccc(S(=O)(=O)NCc2ccccc2)cc1C(=O)NCc1ccncc1	nt	nt	nt	nt	-15	nt
CC(C)c1nnc(NC(=O)CSc2ccccc2)s1	4%	18	nt	34*	118	24%
COc1cc([N+](=O)[O-])c(OC)cc1Nc1ccccc1C(=O)O	nt	nt	nt	nt	-4	nt
O=C(CCc1nnc(Cc2cccc(C(F)(F)F)c2)o1)NCC(F)(F)F	4%	16	?	1	25	9%
Cc1ccc(SCC(=O)c2cc(C)c(O)c(C)c2)cc1	-25%	50*	?	17*	102	?
N/C(Cc1ccc([N+](=O)[O-])cc1)=N\OC(=O)CC1CCCCC1	-3%	-1	?	-2	26	13µM*
Cc1ccccc1-c1nn(-c2ccccc2)cc1C(=O)NCC(c1ccco1)N1CCCC1 (stereo not drawn)	12%	nt	-46%	nt	-22	?
CN(C)Cc1c(O)ccc2occ(C(=O)c3ccc(F)cc3)c12	16%	6	152%	3	-1	-9%
COc1cccc(/C=N/NC(=O)c2ccc(=O)n(C)c2)c1O	-16%	-5	7%	-2	84	?
CCOc1ccc(CN(C)C(=O)c2cccc(S(=O)(=O)Nc3ccccc3OC)c2)cc1OC	nt	nt	nt	nt	10	nt
O=C(CCc1ccccc1Cl)Nc1cccc(S(=O)(=O)N2CCCC2)c1	?	15	?	-2	-4	?
CCO[C@H]1OC(C(=O)N2CCCCCCC2)=C[C@@H](c2coc3ccccc3c2=O)[C@@H]1CCCO	-12%[8.37 µM]	-10	?	-1	37	-12%
Cc1cccc(NC(=S)NCCc2c[nH]c3ccccc23)c1	-13%	-1	?	1	-80*	-5%
O=C(CSc1cn(CCNC(=O)c2c(F)cccc2F)c2ccccc12)Nc1ccc(F)cc1	nt	nt	nt	nt	-17	nt
CCOc1ccc(-n2c(SCC(=O)Nc3cc(C)on3)nc3c([nH]c4ccccc43)c2=O)cc1	22µM*	-7	-24%	7	-35	?
N#Cc1ccccc1S(=O)(=O)N1CCC(Oc2ccc(-n3cnnn3)cc2)CC1	nt	nt	nt	nt	-27	nt
O=C(Nc1nc(-c2ccc(Br)cc2)ns1)c1ccc(F)cc1	nt	nt	nt	nt	-6	nt
CCc1ccc(-n2nc3cc(C)c(N)cc3n2)cc1	-17%	142*	13µM*	57*	102	184%
CCn1cc(S(=O)(=O)c2cccc(Cl)c2)c(=O)c2cc(F)c(N3CCC(C)CC3)cc21	nt	nt	nt	nt	-25	nt
COc1ccc(-n2c(Cc3cccn3C)nnc2SCC(=O)Nc2nc(C)cs2)cc1	1%	-6	?	-6	-17	?
c1ccc(CCNc2cnccn2)cc1	19%	34*	31%	18*	27	nt
